The panel holds about 83,000 compounds, 20% with a hit somewhere; the sample as a whole holds those more often.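 In brief: 96-well plates, 48 h treatment, single concentration, percent growth endpoint.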 The source made the active and inactive calls. The calls were made as follows: active = growth percent below 10; inactive = the rest.
Columns and labels:
Test in all cases: NCI-60 one-dose screen, 48 h (100 = growth as untreated, 0 = no growth, -100 = all killed)
Settings in all cases: 10 µM unless noted
[1] = tested on: NCI-H23 lung
[2] = tested on: NCI-H226 lung
[3] = tested on: NCI-H322M lung
[4] = tested on: HOP-62 NSCLC
[5] = tested on: NCI-H460 lung
[6] = tested on: HOP-92 NSCLC
[7] = tested on: NCI-H522 lung
[8] = tested on: A549/ATCC NSCLC
[9] = tested on: 786-0 renal
[10] = tested on: COLO 205 colon

Measured: growth

COc1ccc(-c2cnoc2-c2cc(OC)c3c(c2)OCCO3)cc1
inactive: [1] 16.7% | [2] 61.8% | [3] 45% | [6] 31% | [8] 18.6%
active: [4] -8.55% | [5] 3.25% | [7] -39.1% | [9] 8.21% | [10] -58.4%

CCOC(=O)N1CCN(c2nc(Nc3cc(C)[nH]n3)c3ccccc3n2)CC1
inactive: [1] 65.8% | [2] 34.8% | [3] 88.5% | [4] 49.6% | [5] 23.1% | [6] 31.3% | [7] 10.4% | [8] 34.4% | [9] 44% | [10] 14%

CCN(CC)CCCNc1cccc2c(SCc3ccccc3)ccnc12
inactive: [1] 69.3% | [2] 89.8% | [3] 41.6% | [4] 94.8% | [5] 72% | [6] 26.2% | [7] 52% | [8] 63.7% | [9] 72.7% | [10] 106%

CC/C(=C(\c1ccccc1)c1ccc(OCCNC)cc1)c1ccccc1
active: [1] -90.5% | [2] -84.1% | [3] -99.5% | [4] -64.2% | [5] -71.3% | [6] -85.6% | [7] -74.9% | [8] -39.2% | [9] -92.7% | [10] -85.5%

CSc1nc(NCCO)c(C#N)c(-c2cccc(N)c2)n1
inactive: [1] 90.5% | [2] 92.8% | [3] 97.6% | [4] 83.7% | [5] 99.6% | [6] 95.7% | [7] 87.4% | [8] 100% | [9] 103% | [10] 108%

CN1CCN(Cc2ccc(NC(=O)c3cncc(C#Cc4cncc5nccnc45)c3)cc2C(F)(F)F)CC1
inactive: [1] 33.8% | [3] 43.6% | [4] 53.5% | [5] 34.5% | [7] 43.8% | [8] 70.8% | [9] 73.1%
active: [2] 5.97% | [6] -11.9% | [10] 2.52%

CCc1ccc(C(c2ccc(CC)cc2)C(Cl)(Cl)CCl)cc1
inactive: [1] 92.8% | [2] 101% | [3] 110% | [4] 99.1% | [5] 98.8% | [6] 55.2% | [7] 83% | [8] 149% | [9] 84% | [10] 100%

CC(=O)N1CC(Nc2ccc(OC(F)(F)F)cc2)=CC1=O
inactive: [1] 56.8% | [2] 67.5% | [3] 43.3% | [4] 30.2% | [5] 20.6% | [6] 50% | [7] 29.3% | [8] 38.9% | [9] 53.6%
active: [10] 4.8%

COc1cc(-c2cc(-c3nc4ccc(Cl)cc4[nH]3)[nH]n2)cc(OC)c1OC
inactive: [1] 45.5% | [2] 18.1% | [3] 51.4% | [4] 40.1% | [5] 60.4% | [6] 67.2% | [7] 45.3% | [8] 50% | [9] 65.1% | [10] 60.5%

Cc1ccc(S(=O)(=O)N(CCc2ccc(Cl)cc2)S(=O)(=O)c2ccc(C)cc2)cc1
inactive: [1] 90.9% | [2] 75.2% | [3] 93.1% | [4] 103% | [5] 101% | [6] 88.1% | [7] 77.4% | [8] 88.3% | [9] 94.4% | [10] 111%

CN1CCN(c2ccc3nc(-c4ccc5nc(-c6ccc(OCCC(C)(C)C)cc6)[nH]c5c4)[nH]c3c2)CC1
inactive: [2] 95.3% | [3] 40.7% | [4] 21.5% | [6] 69.6%
active: [1] -3.61% | [5] -80% | [7] -38% | [8] -45.3% | [9] -60.2% | [10] 5.08%

COc1cccc(-c2nc3sccn3c2-c2ccnc(NCCCNS(=O)(=O)c3ccc(Cl)cc3)c2)c1
inactive: [1] 54.4% | [2] 42% | [3] 74.4% | [4] 88.7% | [5] 49.9% | [6] 72% | [7] 55.5% | [8] 40.8% | [9] 58.4% | [10] 44.9%

From PubChem BioAssay (NCI)
